Screens as filed in PubChem BioAssay.
The sample as a whole holds a higher share of hits than the screen did.
C diff HTS = inhibitors of Clostridium difficile growth; Clostridium difficile clinical isolate growth, OD600, 24 h; stronger effect = lower value; 86,000 compounds, 0.25% hits; growth activity, negative = inhibition, % at 16 µg/mL (by protocol);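 active = mean growth activity at or below -80% and every replicate also at or below -80%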;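 also: 0% = DMSO wells and -100% = levofloxacin 16 µg/mL wells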
Active calls of the source: *; ! = not active in a repeat.

SMILES | C diff HTS
Cc1ccccc1-c1ccc(C2[C@@H]3CN(C(=O)Cc4ccccc4)C[C@H]2N3)cc1 (stereo partly drawn) | 61
C[C@@H]1CN([C@H](C)CO)S(=O)(=O)c2ccc(-c3ccc(F)cc3)cc2O[C@H]1CN(C)C(=O)C1CCOCC1 | -3
CNC[C@H]1Oc2c(NS(=O)(=O)c3ccc(F)cc3)cccc2C(=O)N([C@@H](C)CO)C[C@@H]1C | -4
O=C(C[C@H]1CC[C@H]2[C@@H](COC[C@@H](O)CN2C(=O)Nc2ccc(F)cc2)O1)NCC1CC1 | 2
COc1cccc(S(=O)(=O)Nc2ccc3c(c2)OC[C@@H](C)N(C(=O)Cc2cccnc2)C[C@H](C)[C@H](OC)CN(C)C3=O)c1 | 2
COc1cccc(CN2C[C@@H]3N[C@H](C2)C3c2ccc(-c3ccccc3C)cc2)c1 (stereo partly drawn) | -96*
CO[C@@H]1CN(C)C(=O)c2ccc(NC(=O)Nc3ccccc3)cc2OC[C@H](C)NC[C@@H]1C | -1
COc1cc(CN2C[C@@H]3N[C@H](C2)C3c2ccc(-c3ccccc3C)cc2)cc(OC)c1 (stereo partly drawn) | -99*
COc1ccc(-c2ccc(C3[C@H]4CNC[C@@H]3N4C(=O)Nc3ccc(C(F)(F)F)cc3)cc2)cc1 (stereo partly drawn) | -99*!
C[C@@H]1CN([C@@H](C)CO)C(=O)c2cccc(NC(=O)Nc3ccc(C(F)(F)F)cc3)c2O[C@@H]1CN(C)Cc1ccc(Oc2ccccc2)cc1 | -96*
COc1ccc(CN(C)C[C@H]2OCCCC[C@@H](C)Oc3ccc(NC(=O)Nc4ccc(C(F)(F)F)cc4)cc3C(=O)N([C@@H](C)CO)C[C@@H]2C)cc1 | -101*
COc1ccc(NC(=O)Nc2ccc3c(c2)C(=O)N([C@@H](C)CO)C[C@@H](C)[C@H](CN(C)Cc2ccc(C(F)(F)F)cc2)OCCCC[C@@H](C)O3)cc1 | 7
C[C@@H]1CN([C@H](C)CO)C(=O)c2cc(NC(=O)CCCN(C)C)ccc2O[C@@H](C)CCCCO[C@H]1CN(C)Cc1ccccc1 | 0
C[C@H](CO)N1C[C@H](C)[C@@H](CN(C)C(=O)c2ccccc2F)Oc2ncc(Br)cc2C1=O | 0
COc1ccc(-c2ccc3c(c2)[C@@H]2[C@@H](CCN2Cc2ccccc2F)[C@H](CO)N3)cc1 | 18
Cc1nn(C)cc1NC(=O)C[C@@H]1CC[C@H]2[C@@H](COc3ccc(NC(=O)C4CCOCC4)cc3C(=O)N2C)O1 | -1
CC(C)(O)C#Cc1ccc([C@H]2[C@H]3CN(Cc4ccccc4F)CCCCN3[C@H]2CO)cc1 | 4
COc1cc(CN2CC3(CCN(S(=O)(=O)c4cccs4)CC3)c3c(n(C)c4cc(OC)ccc34)[C@@H]2CO)cc(OC)c1 | 10
O=C(Nc1ccc(C(F)(F)F)cc1)N1C[C@@H]2N[C@H](C1)C2c1ccc(-c2cccc(F)c2)cc1 (stereo partly drawn) | -99*
C[C@H]1CCCCO[C@H](CN(C)C(=O)c2ccccc2)[C@@H](C)CN([C@@H](C)CO)C(=O)c2cc(NS(C)(=O)=O)ccc2O1 | 0
O=C(C[C@H]1CC[C@@H]2[C@H](COC[C@H](O)CN2C(=O)Nc2ccc(C(F)(F)F)cc2)O1)NCC1CCCCC1 | -102*!
COc1ccccc1C#Cc1ccc2c(c1)[C@@H]1[C@@H](CCN1C(=O)c1ccncc1)[C@H](CO)N2 | 12
C[C@@H]1CCCCO[C@H](CN(C)CC2CC2)[C@H](C)CN([C@@H](C)CO)C(=O)c2cc(NC(=O)Nc3ccc(C(F)(F)F)cc3)ccc2O1 | 6
C[C@@H]1CCCCO[C@@H](CN(C)CC2CC2)[C@H](C)CN([C@H](C)CO)C(=O)c2cc(NC(=O)Nc3ccc(C(F)(F)F)cc3)ccc2O1 | -9
CO[C@H]1CN(C)C(=O)c2ccc(NC(=O)Nc3ccccc3)cc2OC[C@@H](C)NC[C@@H]1C | -2
SMILES | C diff HTS
CC(C)C#Cc1cnc2c(c1)C(=O)N([C@@H](C)CO)C[C@@H](C)[C@@H](CN(C)C(=O)Nc1ccccc1)O2 | 21
Cc1noc(C)c1NC(=O)Nc1ccc2c(c1)CC(=O)N([C@H](C)CO)C[C@H](C)[C@H](CN(C)S(=O)(=O)c1cn(C)cn1)O2 | -3
CO[C@@H]1CN(C)C(=O)c2cc(NC(=O)c3ccccc3)ccc2OC[C@H](C)N(C)C[C@H]1C | -4
COc1cccc(CN2C[C@@H]3N[C@H](C2)C3c2ccc(-c3ccccc3F)cc2)c1 (stereo partly drawn) | -94*
CO[C@H]1CN(C)C(=O)c2ccc(NC(=O)Nc3ccccc3)cc2OC[C@H](C)NC[C@@H]1C | 6
C[C@@H]1CCCCO[C@@H](CN(C)CC2CCCCC2)[C@H](C)CN([C@H](C)CO)C(=O)c2cc(NC(=O)Nc3ccc(C(F)(F)F)cc3)ccc2O1 | -104*
O=C(C[C@H]1CC[C@@H]2[C@H](COC[C@@H](O)CN2C(=O)Nc2ccc(Cl)c(Cl)c2)O1)NCc1ccc(F)cc1 | -7
O=C(C[C@@H]1CC[C@H]2[C@@H](COC[C@@H](O)CN2C(=O)Nc2ccc(Cl)c(Cl)c2)O1)NC1CCC1 | -102*!
C[C@@H]1CCCCO[C@H](CN(C)CC2CCCCC2)[C@@H](C)CN([C@H](C)CO)C(=O)c2cc(NC(=O)Nc3ccc(C(F)(F)F)cc3)ccc2O1 | -59
O=C(C[C@H]1CC[C@H]2[C@@H](COC[C@@H](O)CN2C(=O)C2CC2)O1)NCc1ccccc1Cl | -2
C[C@@H]1CCCCO[C@H](CN(C)CC2CC2)[C@@H](C)CN([C@@H](C)CO)C(=O)c2cc(NS(=O)(=O)c3ccccc3)ccc2O1 | 5
C[C@H]1CN([C@@H](C)CO)C(=O)c2cc(N(C)C)ccc2O[C@H]1CN(C)C(=O)Nc1ccc(F)cc1 | -10
C/C=C/c1ccc(C2[C@@H]3CN(Cc4cc(OC)cc(OC)c4)C[C@H]2N3)cc1 (stereo partly drawn) | 21
C[C@@H]1CCCCO[C@@H](CN(C)CC2CC2)[C@H](C)CN([C@@H](C)CO)C(=O)c2cc(NC(=O)Nc3ccc(C(F)(F)F)cc3)ccc2O1 | 4
C[C@@H]1CCCCO[C@H](CN(C)Cc2ccc3c(c2)OCO3)[C@@H](C)CN([C@H](C)CO)C(=O)c2cc(NC(=O)Nc3ccc(C(F)(F)F)cc3)ccc2O1 | -53
COc1ccc(CN(C)C[C@@H]2Oc3c(NC(=O)Nc4ccc(C(F)(F)F)cc4)cccc3C(=O)N([C@H](C)CO)C[C@@H]2C)cc1 | 17
CN(C[C@@H]1N[C@H](CO)[C@H]1c1ccc(C2=CCCC2)cc1)C(=O)c1cccc(F)c1 | 8
COc1ccc(C#Cc2ccc3c(c2)[C@@H]2[C@@H](CCN2Cc2nccs2)[C@@H](CO)N3)cc1 | -2
O=C(C[C@@H]1CC[C@@H]2[C@H](COC[C@H](O)CN2C(=O)Nc2ccc(C(F)(F)F)cc2)O1)NCC1CCCCC1 | -101*!
COc1cccc(-c2ccc(C3[C@@H]4CN(Cc5cccc(F)c5)C[C@H]3N4)cc2)c1 (stereo partly drawn) | -99*
CC(C)C#Cc1cnc2c(c1)C(=O)N([C@@H](C)CO)C[C@@H](C)[C@H](CN(C)S(=O)(=O)c1cn(C)cn1)O2 | 3
COc1ccc2c3c(n(C)c2c1)[C@H](CO)N(CC1CC1)CC31CN(S(=O)(=O)c2cccs2)C1 | 10
O=C(N[C@H]1CC[C@H](CCNC(=O)C2CCCC2)O[C@H]1CO)c1ccncc1 | -1
CC(C)(O)C#Cc1ccc([C@@H]2[C@@H](CO)N3CCCCN(Cc4ccccc4F)C[C@@H]23)cc1 | 6
CO[C@@H]1CN(C)C(=O)c2ccc(NC(=O)Nc3ccc(F)cc3)cc2OC[C@H](C)NC[C@@H]1C | -2
COc1cccc(S(=O)(=O)N2[C@@H]3CNC[C@H]2C3c2ccc(-c3ccccc3F)cc2)c1 (stereo partly drawn) | 51
